± gives the standard deviation of the averaged measurements. The full ranking holds about 33,000 sequences; the median of “E-score (rank enrichment, -0.5 to 0.5)” is about -0.0075, and the highest 2% start at about 0.23. Only a selection was taken, and the highest values are over-represented in it overall.
The sequences below were run on WT Max(13-93) synthetic (M65Nle) (assay: PBM 8-mer E-score (E-score (rank enrichment, -0.5 to 0.5)); higher = stronger preferential binding).
Experimental: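 Protein binding microarray (universal PBM chip covering all 10-mers in fixed probe flanks) with chemically synthesized human Max(13-93) bHLH-LZ analogs (not full-length Max) bearing noncanonical residues (hArg, Tha, Aib, Nle at 65) and aromatic Cys staples. Read-out per 8-mer (and its reverse complement): E-score (rank-based enrichment, -0.5 to 0.5) and Z-score of median probe intensity.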

Sequence	PBM 8-mer E-score
ATTTGTGC	0.0791 ± 0.13
ATACGCAC	0.0776 ± 0.052
AAGCTCCC	-0.171 ± 0.036
CGCTGCAA	-0.0409 ± 0.02
ATCGACAA	-0.0231 ± 0.046
TAGATTAA	0.154 ± 0.027
AAATGTGA	0.026 ± 0.14
AGTCACAT	0.251 ± 0.0014
GAAGGTAC	-0.096 ± 0.22
AATGGTCT	-0.085 ± 0.06
AAAGATAC	0.00254 ± 0.17
TGCGTACA	0.188 ± 0.13
ACGACATG	0.0526 ± 0.047
ACGCATCC	0.00574 ± 0.012
ATACTAAA	0.236 ± 0.0049
AATGCACT	0.143 ± 0.027
ATATGTGA	0.278 ± 0.14
GCTTTTTA	0.237 ± 0.16
AACAAAAT	0.301 ± 0.016
AAAGATAG	0.0319 ± 0.07
ATATGTCA	0.1 ± 0.073
AAATGTAC	0.268 ± 0.026
AATAACAC	0.0775 ± 0.12
ATACACGA	0.194 ± 0.032
TATGGTAA	0.104 ± 0.1

Sequence	PBM 8-mer E-score
ATAGAGAT	0.0666 ± 0.018
CGTAGGCA	-0.0828 ± 0.077
AAAACGTC	0.0934 ± 0.022
ATACCACC	0.121 ± 0.028
CCGTCTGC	-0.0961 ± 0.0095
ACGTGATG	0.281 ± 0.036
ACATATCG	0.0595 ± 0.028
ACCTATTG	0.157 ± 0.01
CCTAAGGA	0.089 ± 0.0031
AAAACAAG	0.122 ± 0.18
CCATGTCA	-0.0624 ± 0.05
ACGCATTC	-0.0561 ± 0.13
ACACATAA	0.214 ± 0.066
GATGTGAC	-0.231 ± 0.026
GTTCAGCA	0.0207 ± 0.087
CCCTATCA	0.0698 ± 0.034
ACAGGCGA	-0.138 ± 0.092
ATTACATG	0.223 ± 0.061
CGACGCAA	-0.157 ± 0.015
TTATATAA	0.256 ± 0.13
ATGCATTC	0.197 ± 0.016
AGACACAG	-0.0614 ± 0.0067
CTTTGCCA	-0.107 ± 0.097
CTGCCGGA	-0.102 ± 0.082
CGCTGTCA	-0.225 ± 0.066

Sequence	PBM 8-mer E-score
GCGTTCGA	-0.0763 ± 0.0099
ACGTTATA	0.241 ± 0.038
GCATATGA	0.138 ± 0.034
CCGGTCCA	-0.194 ± 0.12
GCGTGTCC	0.127 ± 0.037
CCGTGACA	0.00228 ± 0.054
TGCCACAA	-0.0153 ± 0.13
AACCACGC	0.178 ± 0.04
ACATGTCC	0.212 ± 0.03
AACATGTG	0.412 ± 0.017
CTAGCTCC	-0.117 ± 0.094
CATTATTA	0.262 ± 0.0081
GATAACAA	0.0563 ± 0.033
AACAGTTG	-0.0604 ± 0.064
AACGTGCT	0.181 ± 0.038
CGTTGCAA	-0.0452 ± 0.0072
CAGGAATC	-0.216 ± 0.02
AACAATTA	0.248 ± 0.061
ACGTTATC	0.133 ± 0.013
AAACAAAA	0.284 ± 0.023
GTTTCGTA	0.0743 ± 0.067
CACACGAA	0.272 ± 0.054
ACAGCATC	0.0804 ± 0.099
CTCATTAA	0.204 ± 0.07
CCGATCCC	-0.173 ± 0.033

Sequence	PBM 8-mer E-score
CTGGATAA	-0.0145 ± 0.043
CTACCTAA	0.0741 ± 0.11
CAGCGTGC	0.191 ± 0.014
ATGGTGCA	0.264 ± 0.074
AAGTTGGC	-0.119 ± 0.0037
AAAATCCA	0.26 ± 0.06
TAGATTGA	-0.00515 ± 0.13
AAATGACC	0.0445 ± 0.18
ACATTTCT	0.152 ± 0.0081
CCACGCGC	0.152 ± 0.035
ACAATTGC	0.129 ± 0.021
AGGCCCAA	-0.118 ± 0.037
GCTCACGA	0.0957 ± 0.066
ATAGGCGG	0.057 ± 0.12
ATATGGTA	0.241 ± 0.069
AAAACCTT	0.0888 ± 0.07
CCAATTCA	0.237 ± 0.0091
CCGTAGCC	-0.216 ± 0.071
CACCTGAA	0.166 ± 0.075
ATCATTGC	0.0872 ± 0.064
CGCAATGC	-0.0961 ± 0.12
CCATAACA	0.236 ± 0.036
AACGTGGG	0.215 ± 0.03
CAATTATA	0.137 ± 0.059
ACGTGCGA	0.229 ± 0.046

Sequence	PBM 8-mer E-score
TATAAATA	0.208 ± 0.025
AATGCATG	0.257 ± 0.054
ACCTCAAG	0.0864 ± 0.0059
GTTAAGTA	0.0433 ± 0.015
CACGTATG	0.0325 ± 0.16
CATTCCGG	-0.206 ± 0.049
GGATGCCC	-0.0856 ± 0.021
CAGGGTAC	-0.008 ± 0.013
AACATGCC	0.093 ± 0.12
TACTTGGA	0.0409 ± 0.043
CCATGATA	0.0793 ± 0.032
ACATACAC	0.139 ± 0.048
ATACATGG	0.134 ± 0.045
GGTTATCA	0.232 ± 0.078
ACATGTCG	0.14 ± 0.052
ATGGAGGC	-0.00616 ± 0.011
AATACAAT	0.0116 ± 0.074
AATAAATA	0.168 ± 0.017
ATATTAGA	0.172 ± 0.004
CATGACAC	0.29 ± 0.036
TCACGTAA	0.129 ± 0.01
GTGGGATA	0.163 ± 0.018
AACCACTT	0.109 ± 0.14
ATGTAATA	0.25 ± 0.011
CGTATTCA	-0.00816 ± 0.064

Sequence	PBM 8-mer E-score
TCGGACCA	-0.114 ± 0.059
CGTGGGGC	0.119 ± 0.11
CTTTCCGC	-0.00053 ± 0.0035
TTAGCGAA	-0.0471 ± 0.069
ATCATGAG	0.058 ± 0.031
ATGTGTAC	0.184 ± 0.011
TAGAAATA	0.251 ± 0.07
TAGGTGCA	0.0931 ± 0.075
CGTCCCGA	-0.209 ± 0.12
ACTCCGAT	-0.0923 ± 0.047
CACACGCA	0.174 ± 0.028
ATATAACG	0.299 ± 0.0035
CATGCAAG	0.0946 ± 0.011
CCCATACA	0.0285 ± 0.11
GTGTGCTA	0.0416 ± 0.009
AATACAAC	0.233 ± 0.077
GTCCCGCA	-0.141 ± 0.005
CAAAAACC	0.241 ± 0.035
ACGTAACC	0.109 ± 0.1
ACCTTCCC	-0.0595 ± 0.1
CGATGTGA	-0.114 ± 0.17
AATACAAG	0.148 ± 0.0056
TATTATAA	0.291 ± 0.094
TAAGATAA	0.018 ± 0.049
CTTAATTC	0.258 ± 0.0064

Sequence	PBM 8-mer E-score
ATATGTAA	0.239 ± 0.05
CTGCATTA	0.0253 ± 0.0015
ATATAACA	0.237 ± 0.052
CGTGCACG	0.293 ± 0.049
ACGTGAGG	0.1604 ± 0.0013
ACGTGGCT	0.286 ± 0.018
GCGCTCAC	-0.00351 ± 0.038
GCTATATA	0.146 ± 0.04
AGGTGGGG	0.0712 ± 0.15
GTATGATA	0.235 ± 0.0072
CATGATGA	0.233 ± 0.045
TATGATAA	0.201 ± 0.065
CGCCTCGA	-0.0745 ± 0.097
TAGGTAAA	-0.0909 ± 0.038
AACCATTG	0.0448 ± 0.0034
CCGTTATA	0.132 ± 0.018
GTTCGGGA	-0.13 ± 0.11
CCGCCGCG	-0.0114 ± 0.016
GATGTTGA	0.0902 ± 0.11
CCGAGCGG	-0.0233 ± 0.11
GTGCATGA	0.265 ± 0.012
GACCAGCC	-0.205 ± 0.093

Source: the supplement of paper PMC12636033
